Results taken from PubChem BioAssay.
Values joined by “and” are separate entries in the source; they are usually repeats but may differ in a detail not shown here. Equal values may be shown once. The source holds several records for some structures; these can differ, active in one and inactive in another. Active and inactive are the calls of the source. Unless noted, no stated cut-off is given here; in the data, active means inhibition above about 80%; inactive means the rest.

What was measured:
[1] = growth inhibition, single agent or in combination, cell-based, chromothripsis tumors, cisplatin or BGB combos (AID 1671449); details: LFS_MB_P medulloblastoma cells;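 further: cells exposed for 96 hours; 0% = vehicle DMSO and 100% = killing by high DMSO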
[2] = growth inhibition, single agent and combos, cell-based, chromothripsis tumors, cisplatin or BGB combos (AID 1671450); details: HDN33 neuroblastoma cells, stronger effect = higher value;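 further: cells exposed to compound for four days; 0% = vehicle DMSO and 100% = cell killing by high DMSO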
[3] = growth inhibition, single agents and combos, ICB984, cell-based, cisplatin or BGB combos, synergistic combos for chromothripsis tumors (AID 1671451; call rule not given here;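 further: cells exposed for 96 hours before readout; 0% = vehicle DMSO and 100% = killing by high DMSO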); details: ICB984 medulloblastoma cells, drug combinations, stronger effect = higher value
[4] = growth inhibition, single agents and combos, LFS_MB_1R, cell-based, cisplatin or BGB combos, synergistic combos for chromothripsis tumors (AID 1671452); details: LFS_MB_1R medulloblastoma cells, stronger effect = higher value;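 further: cells exposed for 96 hours before readout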
[5] = growth inhibition, single agents and combos, HTB85, cell-based, BGB or cisplatin IC20 combos, synergistic combos for chromothripsis tumors (AID 1671453); details: HTB85 osteosarcoma cells, drug combinations, stronger effect = higher value;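 further: cells exposed for 96 hours before readout; 0% = vehicle DMSO and 100% = high DMSO killing control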
[6] = growth inhibition, single agents and combos, CRL2098, cell-based, BGB or cisplatin IC20 combos, synergistic combos for chromothripsis tumors (AID 1671454); details: CRL2098 osteosarcoma cells, drug combinations, stronger effect = higher value;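 further: cells exposed for 96 h before readout; 0% = vehicle DMSO and 100% = killing by high DMSO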
[7] = growth inhibition, single agents and combos, HD-MB03, cell-based, BGB or cisplatin IC20 combos, synergistic combos for chromothripsis tumors (AID 1671455; in the data active means inhibition above about 83%;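 further: 0% = vehicle DMSO and 100% = high DMSO as cytotoxic control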); details: HD-MB03 medulloblastoma cells, stronger effect = higher value
[8] = growth inhibition, single agents and combos, UWB1.289, cell-based, BGB or cisplatin combos, synergistic combos for chromothripsis tumors (AID 1671456); details: UWB1.289 ovarian carcinoma cells, stronger effect = higher value;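 further: cells exposed to compound for four days; 0% = vehicle DMSO and 100% = killing by high DMSO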
[9] = growth inhibition, single agents and combos, LFS_MB_2R, cell-based, cisplatin combos, synergistic combos for chromothripsis tumors (AID 1671457); details: LFS_MB_2R medulloblastoma cells, stronger effect = higher value;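 further: cells exposed to compound for four days before readout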
[10] = growth inhibition, MDA-MB-436, cell-based, BGB or cisplatin combos, synergistic combos for chromothripsis tumors (AID 1671458; call rule not given here;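 further: cells exposed for 96 hours; 0% = vehicle DMSO and 100% = killing by high DMSO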); details: MDA-MB-436 breast carcinoma growth inhibition, drug combinations, stronger effect = higher value
[11] = UWB1.289_BRCA1 ovarian cancer growth, cell-based, BGB or cisplatin combinations (AID 1671459); details: UWB1.289 BRCA1 ovarian carcinoma, drug combinations, stronger effect = higher value
[12] = drug combination toxicity in non-malignant astrocytes – cell-based, BGB or cisplatin IC20 combos, cytotoxicity control for chromothriptic childhood tumor combination screen (AID 1671460); details: Human astrocytes, viability inhibition, drug combinations, at 0.5 µM, stronger effect = higher value;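 further: cells exposed to compounds for 96 hours before viability readout; 0% = vehicle and 100% = killing control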
[13] = BT084 cell growth, single and combined drugs, ICGC_MB145, cisplatin and BGB IC40 combos (AID 1671461); details: BT084 medulloblastoma cells, drug combinations, stronger effect = higher value;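 further: cells exposed to drugs for 96 hours; 0% = vehicle DMSO and 100% = high DMSO full killing control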
[14] = RCMB18 cell growth, single agent and combined, cisplatin and BGB IC40 combos (AID 1671462); details: RCMB18 medulloblastoma cells, stronger effect = higher value;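 further: cells exposed to compound for four days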
[15] = CRL1545 cell growth, single agent and combined, cisplatin and BGB IC20 combos (AID 1671464); details: CRL1545 osteosarcoma cells, stronger effect = higher value;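 further: cells exposed to compound for 96 hours before readout; 0% = vehicle DMSO and 100% = high DMSO killing control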
[16] = measured here: combination with BGB IC40, at 0.05 µM
[17] = measured here: with BGB IC20 combination, at 0.5 µM
[18] = measured here: with cisplatin IC20 combination, at 0.5 µM
[19] = measured here: combination with cisplatin, at 0.5 µM
[20] = measured here: combination with cisplatin, at 5 µM

CCC1(O)C(=O)OCc2c1cc1n(c2=O)Cc2cc3c(CN(C)C)c(O)ccc3nc2-1 (stereo not drawn)
inhibition ([1]; at 0.5 µM, stronger effect = higher value): -7.42% (inactive) and 3.72% (inactive) and -2.55% (inactive)
inhibition ([1]; measured here: combination with BGB IC20, at 0.005 µM): -2.96% and 0.821% and -23.7%
inhibition ([1]; measured here: combination with BGB IC40, at 0.005 µM): -28.9% and -14.4% and -12.5%
inhibition [1, 16]: -8.3% and -3.25% and -7.46%
inhibition ([1]; measured here: combination with cisplatin, at 0.5 µM, stronger effect = higher value): 36.9% and 49.4% and -21.3%
inhibition ([1]; measured here: combination with cisplatin, at 5 µM, stronger effect = higher value): 93.3% and 91.7% and 75.9%
inhibition ([2]; BGB combo, at 5 µM): 96.4% and 97.1% and 98.1%
inhibition ([2]; at 0.5 µM): 83.1% (active) and 85.8% (active) and 82.9% (active)
inhibition ([2]; cisplatin combo, at 5 µM): 97.1% and 98% and 96.8%
inhibition [2, 17]: 87% and 85.5% and 88%
inhibition [2, 18]: 75.5% and 82.8% and 74.8%
inhibition ([2]; single agent, at 5 µM): 95.8% and 96% and 97%
inhibition ([3]; BGB IC20 combo, at 0.005 µM): 1.19% and -8.91% and -7.41%
inhibition ([3]; BGB IC40 combo, at 0.005 µM): -10.3% and 15% and 31.5%
inhibition ([3]; BGB IC40 combo, at 0.05 µM): 86.5% and 95.6% and 93.6%
inhibition ([3]; at 0.5 µM): -27.8% (inactive) and -43.8% (inactive) and -21.6% (inactive)
inhibition ([3]; cisplatin combo, at 0.05 µM): 86% and 95.5% and 93.6%
inhibition ([3]; cisplatin combo, at 0.5 µM): -32.3% and -49.7% and -34.5%
inhibition ([3]; cisplatin combo, at 5 µM): -21.2% and -33.4% and -10.9%
inhibition ([3]; measured here: 5 uM single agent, at 5 µM): -12.3% and -23.2% and -4.56%
inhibition ([4]; at 0.5 µM): 47.7% (inactive) and 43.3% (inactive) and 58.9% (inactive)
inhibition [4, 16]: 10.2% and -20.8% and 4.16%
inhibition [4, 19]: 82.2% and 88% and 73.7%
inhibition [4, 20]: 88.7% and 77.4% and 94.2%
inhibition ([5]; at 0.5 µM): 96.9% (active) and 98% (active) and 97.5% (active)
inhibition ([5]; measured here: with BGB IC20, at 0.5 µM): 96.8% and 97.1%
inhibition ([5]; measured here: with BGB IC20, at 5 µM): 97.9% and 97.6% and 98.3%
inhibition ([5]; measured here: with cisplatin IC20, at 0.5 µM): 95.9% and 98.1% and 97.3%
inhibition ([5]; measured here: with cisplatin IC20, at 5 µM): 99.6% and 99.8%
inhibition ([5]; single agent, at 5 µM): 99.8%
inhibition ([6]; at 0.5 µM): 65.1% (inactive) and 60.8% (inactive) and 61.1% (inactive)
inhibition ([6]; measured here: combination with BGB at IC20, at 0.5 µM): 71% and 76.8% and 68.6%
inhibition ([6]; measured here: combination with cisplatin at IC20, at 0.5 µM): 64.4% and 48.3%
inhibition ([7]; at 0.5 µM): 98% (active) and 98.7% (active) and 97.9% (active)
inhibition ([7]; measured here: combo with BGB at IC20, at 0.5 µM): 98% and 98.7% and 98.4%
inhibition ([7]; measured here: combo with cisplatin at IC20, at 0.5 µM): 97.6% and 98.6% and 97.2%
inhibition ([8]; at 0.5 µM): 77% (inactive) and 79.8% (inactive) and 77.4% (inactive)
inhibition ([8]; measured here: inhibition with BGB combination, at 0.05 µM): 19.5% and 12.5% and 11.3%
inhibition ([8]; measured here: inhibition with cisplatin combination, at 0.05 µM): 13.4% and 13.9% and 19.4%
inhibition ([9]; at 0.5 µM): -1.34% (inactive) and 9.72% (inactive) and -3.02% (inactive)
inhibition [9, 19]: 29.4% and 18.3% and 22.7%
inhibition [9, 20]: 72.5% and 69.7% and 68.5%
inhibition ([10]; at 0.5 µM): 69.2% (inactive) and 68.2% (inactive) and 67.8% (inactive)
inhibition ([10]; measured here: BGB combination, at 0.5 µM): 61.3% and 61.9% and 60.6%
inhibition ([10]; measured here: BGB combination, at 5 µM): 65.7% and 71.1% and 67.8%
inhibition ([10]; measured here: cisplatin combination, at 0.5 µM): 72.6% and 68.5% and 65.5%
inhibition ([10]; measured here: cisplatin combination, at 5 µM): 82% and 77.6% and 79.6%
inhibition ([11]; BGB combination, concentration series, at 5 µM): 103% and 101% and 96.7%
inhibition ([11]; at 0.5 µM): 82.6% (active) and 85.9% (active) and 82.4% (active)
inhibition ([11]; cisplatin combination, concentration series, at 5 µM): 113% and 107% and 110%
inhibition [12]: 64.5% (inactive) and 68.3% (inactive) and 55.5% (inactive)
inhibition ([12]; measured here: combo with BGB IC20): 69.2% and 71.9% and 60.5%
inhibition ([12]; measured here: combo with cisplatin IC20): 49.5% and 56.1% and 33.1%
inhibition ([13]; at 0.5 µM): 1.98% (inactive) and 4.12% (inactive) and -13.3% (inactive)
inhibition ([13]; cisplatin combination, at 0.5 µM): 37.8% and 38.2% and 36.1%
inhibition ([13]; cisplatin combination, at 5 µM): 37.9% and 28.6% and 20.5%
inhibition ([13]; measured here: BGB IC40 combination 0.05 uM, at 0.05 µM): -16.5% and -30.7% and -23.7%
inhibition ([13]; single agent, at 5 µM): -16% and -5.69% and -15.3%
inhibition ([14]; at 0.5 µM): 11.7% (inactive) and 6.99% (inactive) and 15.6% (inactive)
inhibition ([14]; cisplatin combo, at 5 µM): 82.3% and 73.1% and 75.9%
inhibition ([14]; measured here: BGB IC40 combination, at 0.05 µM): -8.83% and -28.2% and -20.8%
inhibition [14, 19]: 55.7% and 30% and 38.3%
inhibition ([14]; single agent, at 5 µM): 22.6% and 40.2% and 40.4%
inhibition ([15]; at 0.5 µM): 78.9% (inactive) and 88.5% (active) and 81.8% (active)
inhibition [15, 17]: 91% and 95% and 93.8%
inhibition [15, 18]: 72.9% and 85.2% and 75.9%
inhibition ([15]; single agent, at 0.05 µM): 35.3% and 52% and 56.4%
inhibition ([15]; single agent, at 5 µM): 99.6% and 99.9% and 99.7%
